RN4220 kill: growth inhibition of S. aureus RN4220, primary screen, OD600. hit rate 0.33% among 330,000. inhibition, % (concentration not given with the values). 16 h; in the data active = inhibition above about 85%;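 note: plate controls were untreated cells for no effect and reference antibiotic for full effect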
Sa ugtP lethal: growth inhibition of ugtP-null S. aureus, primary screen, RN4220 ugtP deletion, OD600 | 16 h | growth inhibition, % (concentration not given with the values) | hit rate 0.54% among 330,000; in the data active = growth inhibition above about 68%;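 note: plate controls were untreated wells for no effect and antibiotic for full effect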
BJeLR lethal: MLPCN primary cell-based screen for lethality selective to Ras in HRASV12 cells. BJeLR (HRASV12) viability, CellTiter-Glo ATP luminescence, 48 h. inhibition, % (no concentration beside the values). hit rate 0.17% among 300,000; in the data active = inhibition above about 50%
PfHsp40 yeast: rescue of yeast from PfHsp40 toxicity, primary screen, S. cerevisiae, ATP luminescence. S. cerevisiae expressing PfHsp40, growth rescue. hit rate 0.68% among 340,000. growth rescue, % at 12.5 µM; in the data active = growth rescue above about 28%, passing the limit was not always enough;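 note: yeast W303a lacking pdr1 and pdr3 grown in galactose medium; growth measured after three days at 30 °C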
CCHF vOTU inh-1: CCHFV vOTU protease inhibitors, primary screen, biochemical, Pep-AMC substrate, fluorescence. Crimean-Congo hemorrhagic fever virus L polyprotein viral ovarian tumor (vOTU) protease …. inhibition, % at 11.5 µM. hit rate 0.55% among 370,000; note: 0% = vehicle wells with enzyme and 100% = no enzyme wells
CCHF vOTU inh-2: CCHFV vOTU protease inhibitors, confirmation, biochemical, Pep-AMC substrate, fluorescence; shares compounds with CCHF vOTU inh-1; Recombinant CCHFV vOTU; inhibition, % at 11.5 µM; hit rate 17% among 1,900; AID 686976, 2013
* hit, by the source's call; ? = inconclusive; / = no result shown. A selection: hits, their analogues and other compounds. The true share with any hit is near 1.6%. Cut-off read from the data, not from the text of the source, unless noted: active = inhibition above about 30%; inactive = the rest.

SMILES	RN4220 kill	Sa ugtP lethal	BJeLR lethal	PfHsp40 yeast	CCHF vOTU inh-1	CCHF vOTU inh-2
CC(C)CC(COCc1cccc(C(F)(F)F)c1)N1CCN(C(=O)c2cccc(C(F)(F)F)c2)CCC1=O (stereo not drawn)	3	-3	0	23	30*	26
O=C1C=C(Nc2cccnc2)c2ccccc2C1=O	/	/	/	-1	98*	96*
CC(=O)c1c(C)[nH]c(C(=O)OCC(=O)NNC(=O)c2ccc([N+](=O)[O-])cc2)c1C	6	4	/	0	35*	-12
Cc1ccsc1C=NNc1ccc(Cl)nn1	0	8	/	/	/	/
Clc1nccnc1NN=Cc1ccc(Br)cc1	-2	0	/	/	/	/
COc1ccc(C(=O)C(C#N)=NNc2ccccc2[N+](=O)[O-])cc1	15	8	/	/	/	/
O=C(CN1C(=O)/C(=C/c2ccccc2)SC1=S)NNC(=O)c1ccccc1O	3	1	-1	-1	-7	/
Cc1nc(-c2ccc(S(=O)(=O)Nc3cccc(S(N)(=O)=O)c3)s2)cs1	1	8	0	0	1	/
Cc1cc(C2=CC(=O)CC(c3ccc4c(c3)OCO4)C2)ccc1F (stereo not drawn)	2	12	/	/	/	/
COC1=CC(=Cc2c(N)n3nc(CC(=O)N4CCCCC4)sc3nc2=O)C=C(OC)C1=O	/	/	0	0	34*	4
O=C(NC(=S)Nc1ccccc1N1CCCC1)c1ccc(F)cc1	5	79	0	1	32*	33*
Cc1ccc(NC(=O)Cn2nnc(-c3ccccc3NC(=O)c3cccs3)n2)cc1	0	-3	17	1	4	/
Cc1ccc(NC(=O)Cc2ccc(Cl)c(Cl)c2)cc1S(=O)(=O)N(C)C	-10	-29	-8	-1	30*	-9
CC(Oc1ccccc1)C(=O)Nc1nc(-c2ccncc2)cs1 (stereo not drawn)	0	-6	/	12	0	/
O=C1C=CC(=O)c2c(O)c(N3CCN(CCO)CC3)c(Cl)c(O)c21	/	/	/	0	102*	98*
COc1ccc(OCC(=O)NNC(=O)C(=O)Nc2cc(OC)ccc2OC)cc1	0	0	-7	-1	35*	3
COc1cc(C=NN=C2NC(=O)C(Cc3ccccc3)S2)ccc1O (stereo not drawn)	11	-3	/	/	/	/
CC(C)=CCC[C@H](C)CC1Cc2[nH]c(=S)[nH]c(=O)c2C(c2ccc(Cl)cc2)O1 (stereo partly drawn)	/	/	/	/	30*	-8
COc1ccc(-c2sc3cc(OC)c(OC)cc3c2-c2ccc(O)cc2)cc1	13	4	/	-1	33*	-1
C=C(C)C(=O)N1CC2(CC(c3cccc(NC(=O)CC)c3)=NO2)CC1C(N)=O (stereo not drawn)	6	0	/	/	/	/
CC(C)C(CO)NC(=O)c1ccc2c3n(nc2c1)-c1ccccc1CO3 (stereo not drawn)	5	5	/	/	/	/
Cc1nnc(Sc2cc(NCCCO)c([N+](=O)[O-])c3nonc23)s1	0	-4	-4	0	31*	9
COc1ccccc1/C=C1\SC(=S)N(CC(=O)NC2CCS(=O)(=O)C2)C1=O (stereo not drawn)	6	6	3	0	31*	0
COc1ccc(S(=O)(=O)N(C)CC2Oc3c(NC(=O)c4ccncc4)cccc3C(=O)N(C(C)CO)CC2C)cc1 (stereo not drawn)	4	-10	/	/	/	/
COc1cccc(C=NNC(=O)c2ccc(Cn3cc(Br)c([N+](=O)[O-])n3)o2)c1O	5	1	/	/	/	/
SMILES	RN4220 kill	Sa ugtP lethal	BJeLR lethal	PfHsp40 yeast	CCHF vOTU inh-1	CCHF vOTU inh-2
CCc1cc(C(Cc2ccccn2)=NNc2ccccc2)c(O)cc1O	-4	21	/	/	/	/
COc1ccc(C(=O)Nc2cccc(/C=C(\CCC(=O)O)c3nc4ccccc4s3)c2)cc1	31	34	6	0	10	/
COC(=O)CSc1nnc(CNc2ccc(OC)cc2)n1C	4	1	4	-1	39*	-22
CCOC(=O)Cn1cc(C=NN2C(=O)C3C4C=CC(C4)C3C2=O)c2ccccc21 (stereo not drawn)	2	2	/	/	/	/
O=C(O)CCC(=NNc1ccccc1[N+](=O)[O-])c1cccs1	29	6	/	/	/	/
COc1ccc(C=NNC(=O)c2ccc(Cl)c(S(N)(=O)=O)c2)cc1OCC(N)=O	-1	1	/	/	/	/
COc1ccccc1CCn1cnc(-c2ccc(F)cc2F)c1CC(C)C	/	/	/	/	29	/
Cc1coc2c1C(=O)C(=O)c1c-2ccc2c1CCCC2(C)C	-10	28	11	?	13	/
O=C(COc1ccc2ccccc2c1)Nc1cccc(C(=O)Nc2ccccc2C(=O)O)c1	30	19	-9	37*	34*	24
COc1cc(N)c2ncccc2c1Br	4	6	/	1	105*	25
COc1cc(NC(=O)c2cc3ccccc3cc2O)c(OC)cc1Cl	-2	4	15	-1	1	/
COc1ccc(/C=N/N=C2/NC(=O)C(CC(=O)O)S2)cc1OCc1ccc(Cl)cc1 (stereo not drawn)	/	/	15	0	31*	-1
O=C(Nc1c(-c2ccc3c(c2)OCO3)[nH][nH]c1=O)c1cccc(C(F)(F)F)c1	/	/	/	/	34*	-9
CN(C(=O)CSc1nccc(=O)[nH]1)C1CCCCC1	1	3	/	-1	38*	-14
CC1CCc2cc(F)cc3c(=O)c(C(=O)O)cn1c23 (stereo not drawn)	97*	99*	1	-2	32*	-9
COc1ccc(/C=C2/C(=O)N(c3ccccc3)N=C2C)cc1Br	-1	-3	-3	1	74*	0
COc1cccc(C=NNC(=O)c2oc3nc(-c4ccccc4)cc(-c4ccco4)c3c2N)c1	7	-22	/	/	/	/
Cc1nnc(NN=Cc2ccccc2F)n1N	5	2	/	/	/	/
Cc1ccc(C)c(N2CCN(C(=O)CCc3nc(-c4ccccc4C)no3)CC2)c1	3	12	/	6	36*	4
O=C(NCC1CCCO1)C(=O)NN=Cc1ccc2c(c1)OCO2 (stereo not drawn)	-1	1	/	/	/	/
O=C1N/C(=N/Nc2ccccc2)S/C1=C\c1ccccc1	-13	-10	14	0	32*	9
Oc1c(N=Nc2nn[nH]n2)ccc2ccccc12	/	/	/	/	98*	84*
CNc1ccc2oc(C[C@H]3O[C@@]4(CC[C@H]3C)O[C@H]([C@H](C)C(=O)c3ccc[nH]3)[C@H](C)C[C@H]4C)nc2c1C(=O)O	/	/	31	143*	54*	-36
COc1cc(C2C(C(=O)c3cc4ccccc4o3)=C(O)C(=O)N2c2cc(C)on2)cc(OC)c1OC (stereo not drawn)	/	/	3	1	3	/
Cc1ccc(NC2=C(N3CCCCC3)C(=O)c3ccccc3C2=O)cc1	16	50	8	3	96*	85*
C=CCON=CC1C(=O)CC(C)(C)CC1=O	3	5	/	/	/	/
CCOC(=O)C1=C(CC)Nc2ccccc2N/C1=N\S(=O)(=O)c1ccc(C(=O)OCC)cc1	8	-9	5	0	30*	6
O=C(NCc1ccco1)c1ccccc1F	2	-1	12	-2	-5	/

Screening data from PubChem BioAssay.
